# PubChem BioAssay (Tox21)
# Where “and” joins values, the source holds several entries; their conditions need not be identical. Identical values can stand only once. Records with an inconclusive call do not appear. Entries that show only a call come without a potency. Some structures have more than one record in an assay (separate samples or runs), and their calls can disagree. Calls of active or inactive are those of the source. Unless noted, calls come from the whole dose curve; as a rule, active = well fitted curve in the direction sought with a large enough effect in the repeat runs; inconclusive = weak or mixed curves; inactive = no such curve, though single readings can be large; an effect the other way counts as inactive or inconclusive.
# Columns and labels:
# [1] = qHTS assay to identify aromatase inhibitors - cell viability counter screen (AID 743084);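 note: cells stimulated with testosterone during compound exposure; nearly all actives have a fitted effect of over 55% in size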; note: potency is the fitted concentration of half-maximal effect
# [2] = biological target: Aryl hydrocarbon receptor (Homo sapiens) (UniProt P35869); experiment: qHTS assay to identify small molecule that activate the aryl hydrocarbon receptor (AhR) signaling pathway (AID 743085); note: nearly all actives have a fitted effect of over 15% in size; note: potency is the fitted concentration of half-maximal effect;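 for activation: HG2L7.5c1 human HepG2 liver cells with stably integrated DRE-driven firefly reporter; series mostly up to about 70 µM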
# Sequence of Aryl hydrocarbon receptor (Homo sapiens) (P35869 whole entry, looked up): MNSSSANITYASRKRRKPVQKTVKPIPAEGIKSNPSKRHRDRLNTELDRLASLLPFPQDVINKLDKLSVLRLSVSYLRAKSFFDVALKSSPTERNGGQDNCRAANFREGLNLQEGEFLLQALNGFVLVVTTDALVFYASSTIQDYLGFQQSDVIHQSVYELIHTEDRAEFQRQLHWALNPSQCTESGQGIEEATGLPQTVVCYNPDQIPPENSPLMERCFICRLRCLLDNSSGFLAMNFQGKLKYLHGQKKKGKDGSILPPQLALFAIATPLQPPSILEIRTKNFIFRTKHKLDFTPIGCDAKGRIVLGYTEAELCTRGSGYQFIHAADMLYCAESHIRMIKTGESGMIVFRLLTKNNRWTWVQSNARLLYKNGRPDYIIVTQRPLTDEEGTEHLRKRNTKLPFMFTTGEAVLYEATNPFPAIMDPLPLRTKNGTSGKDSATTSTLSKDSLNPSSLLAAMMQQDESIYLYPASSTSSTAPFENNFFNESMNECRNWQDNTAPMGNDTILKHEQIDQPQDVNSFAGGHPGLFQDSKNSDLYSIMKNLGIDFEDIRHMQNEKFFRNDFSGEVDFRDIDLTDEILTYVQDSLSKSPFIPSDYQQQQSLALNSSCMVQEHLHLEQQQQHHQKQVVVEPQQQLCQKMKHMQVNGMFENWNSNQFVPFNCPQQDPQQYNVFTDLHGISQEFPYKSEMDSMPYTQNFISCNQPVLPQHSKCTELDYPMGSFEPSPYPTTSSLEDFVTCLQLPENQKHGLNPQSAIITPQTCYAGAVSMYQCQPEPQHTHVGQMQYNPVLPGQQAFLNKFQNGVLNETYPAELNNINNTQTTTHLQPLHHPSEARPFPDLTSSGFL
# In short: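 24 h compound exposure, 37C, HepG2-derived HG2L7.5c1 cells with DRE-responsive luciferase. Readouts: fluorescence viability, then luminescence at room temperature after 30 min.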
# [3] = qHTS assay to identify small molecule that activate the aryl hydrocarbon receptor (AhR) signaling pathway - cell viability counter screen (AID 743086); note: nearly all actives have a fitted effect of over 45% in size; note: potency is the fitted concentration of half-maximal effect
# In short: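 HepG2-AhR-luc (HG2L7.5c1) cells, 4000/well, were preincubated 5 h at 37C, exposed to compound in qHTS format for 24 hr at 37C, then given CellTiter-Fluor for 30 min; viability was read as fluorescence in the reporter wells.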
# [4] = biological target: Peroxisome proliferator-activated receptor gamma (Homo sapiens) (UniProt P37231); experiment: qHTS assay to identify small molecule agonists of the peroxisome proliferator-activated receptor gamma (PPARg) signaling pathway (AID 743094; active = well fitted activation curve with a large enough effect in the signal ratio in the repeat runs, not every such curve was filed as active; the % refers to the signal ratio; note: potency is the fitted concentration of half-maximal effect)
# Sequence of Peroxisome proliferator-activated receptor gamma (Homo sapiens) (P37231 whole entry, looked up): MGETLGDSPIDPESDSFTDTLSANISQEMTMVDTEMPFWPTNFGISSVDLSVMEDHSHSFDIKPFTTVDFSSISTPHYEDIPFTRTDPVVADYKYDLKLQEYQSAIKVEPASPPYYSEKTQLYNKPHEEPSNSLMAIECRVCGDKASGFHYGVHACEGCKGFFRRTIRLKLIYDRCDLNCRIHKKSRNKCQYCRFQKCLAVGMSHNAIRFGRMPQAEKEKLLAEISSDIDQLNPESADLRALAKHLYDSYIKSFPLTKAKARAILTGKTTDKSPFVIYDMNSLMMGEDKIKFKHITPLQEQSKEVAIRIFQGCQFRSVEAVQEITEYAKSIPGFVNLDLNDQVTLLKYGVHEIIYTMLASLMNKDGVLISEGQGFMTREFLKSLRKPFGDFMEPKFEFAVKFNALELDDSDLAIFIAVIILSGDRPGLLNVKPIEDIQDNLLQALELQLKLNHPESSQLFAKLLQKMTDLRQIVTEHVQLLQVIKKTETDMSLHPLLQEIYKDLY
# In short: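 Fluorescence-based beta-lactamase readout in HEK293H PPARg UAS-bla cells after 17 h compound exposure (37C) and 1 h B/G FRET substrate incubation at room temperature.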
# [5] = biological target: Peroxisome proliferator-activated receptor gamma (Homo sapiens) (UniProt P37231); experiment: qHTS assay to identify small molecule antagonists of the peroxisome proliferator-activated receptor gamma (PPARg) signaling pathway (AID 743191; calls by dose curve; note: series mostly up to about 63 µM; nearly all actives have a fitted effect of over 30% in size)
# In short: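 GeneBLAzer PPARg UAS-bla HEK293H cells carrying a UAS-driven beta-lactamase reporter were plated at 3000 cells/well, preincubated 5 h at 37C, then given compound for 17 h at 37C; LiveBLAzer B/G FRET substrate was read after 1 h at room temperature.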
# [6] = qHTS assay to identify small molecule antagonists of the peroxisome proliferator-activated receptor gamma (PPARg) signaling pathway - cell viability counter screen (AID 743194); note: nearly all actives have a fitted effect of over 55% in size; note: potency is the fitted concentration of half-maximal effect
# In short: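 PPARg-UAS-bla HEK293H cells were plated, rested 5 h at 37 C, then treated with compounds plus rosiglitazone (50 nM final) for 17 h at 37 C; viability was then read by CellTiter-Glo luminescence after 30 min at room temperature.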
# [7] = qHTS assay for small molecule agonists of the antioxidant response element (ARE) signaling pathway (AID 743202; active = well fitted activation curve with a large enough effect in the signal ratio in the repeat runs, not every such curve was filed as active; the % refers to the signal ratio; note: potency is the fitted concentration of half-maximal effect)
# In short: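 Steps: seed ARE-bla HepG2 cells (2,000/well); incubate 5 h at 37 C; add compounds by pin tool; incubate 16 h at 37 C; add FRET substrate; read fluorescence after 2 h at RT.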
# [8] = qHTS assay for small molecule agonists of the antioxidant response element (ARE) signaling pathway - cell viability counter screen (AID 743203; calls by dose curve; note: nearly all actives have a fitted effect of over 55% in size; note: potency is the fitted concentration of half-maximal effect)
# In short: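 Parallel cytotoxicity read-out for the ARE-bla screen: HepG2 reporter cells, 16 hrs with compounds, then CellTiter-Glo luminescence.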
# [9] = qHTS assay for small molecule activators of the heat shock response signaling pathway - cell viability counter screen (AID 743209); note: nearly all actives have a fitted effect of over 50% in size; note: potency is the fitted concentration of half-maximal effect
# In short: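 To flag cytotoxic compounds, HSE-bla HeLa cells plated at 1500 cells/well were dosed for 5 h at 37 C, followed by the reporter FRET read and then CellTiter-Glo, with luminescence recorded 30 min after reagent addition.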
# [10] = qHTS assay for small molecule activators of the heat shock response signaling pathway (AID 743210; active = well fitted activation curve with a large enough effect in the signal ratio in the repeat runs, with a control signal flat, not every such curve was filed as active; the % refers to the signal ratio;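 note: HeLa cells with beta-lactamase reporter driven by heat shock elements; series mostly up to about 63 µM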)
# In short: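 Activation of heat shock element-controlled beta-lactamase expression is measured in HeLa cells by LiveBLAzer FRET fluorescence, with compound exposure lasting 5 h at 37 C and substrate loading 2.5 h at room temperature.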
Structure (SMILES),Potency [1],Potency [2],Potency [3],Potency [4],Potency [5],Potency [6],Potency [7],Potency [8],Potency [9],Potency [10]
CC(C)CCOCc1ccccc1,inactive,inactive,inactive,inactive,inactive,inactive,inactive,inactive,inactive,inactive
CN(C)c1ccc(C(=C2C=CC(=[N+](C)C)C=C2)c2ccccc2)cc1,1.93 µM (active),inactive,inactive and 1.93 µM (active),26.8 µM (active),–,61.7 nM (active) and 668 nM (active),–,–,–,–
CCn1c2ccccc2c2cc(N)ccc21,inactive,9.59 µM (active) and 9.69 µM (active) and 3.06 µM (active),inactive,inactive,inactive,inactive,inactive,inactive,inactive,–
COc1cc(C(=S)N2CCOCC2)ccc1O,inactive,inactive,inactive,inactive,–,inactive,inactive,inactive,inactive,–
OCC(CO)N[C@H]1C[C@](O)(CO)[C@@H](O)[C@H](O)[C@H]1O,inactive,inactive,inactive,inactive,inactive,inactive,–,inactive,inactive,inactive
Clc1ccc2c(c1)C(N1CCNCC1)=Nc1ccccc1O2,inactive,inactive,inactive,inactive,inactive,–,–,–,inactive,–
COC(c1ccccc1)(c1ccccc1)[C@H](Oc1nc(C)cc(C)n1)C(=O)O,inactive,inactive,inactive,inactive,inactive,inactive,inactive,–,–,inactive
C=CC(=O)OCCCCCCCC,inactive,inactive,inactive,inactive,inactive,inactive,inactive,inactive,inactive,inactive
CCCCN(CCO)CCCC,inactive,inactive,inactive,inactive,inactive,inactive,inactive,inactive,inactive,inactive
CC1COC(=O)O1 (configuration not stated),inactive,inactive,inactive,inactive,inactive,inactive,inactive,inactive,inactive,inactive
C[N+]1([O-])CCOCC1,inactive,inactive,inactive,inactive,inactive,inactive,inactive,inactive,inactive,inactive
Cc1cccc(O)c1C,inactive,inactive,inactive,inactive,inactive,inactive,inactive,inactive,inactive,inactive
NC(N)=NC(=O)Cc1c(Cl)cccc1Cl,inactive,inactive,inactive,inactive,inactive,inactive,–,inactive,inactive,–
CCC(CO)(CO)COCC(CC)(CO)CO,inactive,inactive,inactive,inactive,inactive,inactive,inactive,inactive,inactive,inactive
Nc1cc(S(=O)(=O)O)cc2cc(S(=O)(=O)O)cc(O)c12,inactive,inactive,inactive,inactive,–,inactive,inactive,inactive,inactive,–
C=C(C)C1CC=C(C)C(OC(C)=O)C1 (configuration not stated),inactive,inactive,inactive,inactive,inactive,inactive,inactive,–,inactive,inactive
CCc1cc(C(C)(C)C)c(O)c(C(C)(C)C)c1,inactive,inactive,inactive,inactive,inactive,inactive,inactive,inactive,inactive,inactive
Cc1ccnc2c1NC(=O)c1cccnc1N2C1CC1,inactive,inactive,inactive,inactive,inactive,inactive,inactive,–,inactive,inactive
CCC[C@H](N[C@@H](C)C(=O)N1[C@H](C(=O)O)C[C@@H]2CCCC[C@@H]21)C(=O)OCC,inactive,inactive,inactive,inactive,inactive,inactive,inactive,inactive,inactive,inactive
CC(=O)CC(=O)Nc1ccc2[nH]c(=O)[nH]c2c1,inactive,inactive,inactive,inactive,inactive,inactive,inactive,–,inactive,inactive
NNCCc1ccccc1,inactive,10.1 µM (active) and 30.7 µM (active),inactive,inactive,inactive,inactive,inactive,inactive,inactive,inactive
CC(=O)C1=C(C)[C@@H]2C[C@@]3(C1)[C@H](C)CC[C@H]3C2(C)C,inactive,inactive,inactive,inactive,inactive,inactive,inactive,inactive,inactive,inactive

Structure (SMILES),Potency [1],Potency [2],Potency [3],Potency [4],Potency [5],Potency [6],Potency [7],Potency [8],Potency [9],Potency [10]
CCOc1ccc2c(c1)C(C)=CC(C)(C)N2,inactive,inactive,inactive,21.3 µM (active),–,inactive,61.1 µM (active),inactive,inactive,–
CC1=CC(=O)c2ccccc2C1=O,inactive and 24.3 µM (active),6.68 µM (active) and 24.3 µM (active),inactive,inactive,–,11 µM (active) and 26.6 µM (active),9.44 µM (active),24.3 µM (active) and 29.8 µM (active),15.5 µM (active) and 2.66 µM (active),–
Cc1scc2c1N(C(=O)CN1CCN(C)CC1)c1ccccc1NC2=O,inactive,inactive,inactive,inactive,inactive,inactive,inactive,–,inactive,inactive
c1ccc2n[nH]nc2c1,inactive,inactive,inactive,inactive,inactive,inactive,inactive,inactive,inactive,inactive
O=S(=O)(O)c1ccc2nc(-c3ccccc3)[nH]c2c1,inactive,inactive,inactive,inactive,inactive,inactive,inactive,20.6 µM (active) and inactive,–,inactive
OCCN1CCNCC1,inactive,inactive,inactive,inactive,inactive,inactive,inactive,inactive,inactive,inactive
Cc1cc(C2(c3cc(C)c(O)cc3C)OS(=O)(=O)c3ccccc32)c(C)cc1O,21.7 µM (active) and 24.3 µM (active),30.6 µM (active) and inactive,19.3 µM (active) and 21.7 µM (active),inactive,inactive,inactive,inactive,inactive,inactive,–
CC(=O)N[C@@H](CS)C(=O)O,inactive,inactive,inactive,inactive,inactive,inactive,inactive,inactive,inactive,inactive
NC12CC3CC(CC(C3)C1)C2,inactive,inactive,inactive,inactive,–,inactive,inactive,inactive,inactive,–
NC(=Nc1ccccc1)Nc1ccccc1,inactive,inactive and 19.3 µM (active),6.11 µM (active),inactive,inactive,inactive,13.3 µM (active),–,inactive,inactive
C=CS(=O)(=O)O,inactive,inactive,inactive,inactive,–,inactive,inactive,inactive,inactive,inactive
CC(C(O)c1ccc(O)cc1)N1CCC(Cc2ccccc2)CC1 (configuration not stated),inactive,inactive,inactive,inactive,inactive,inactive,inactive,inactive,inactive,inactive
CC1COc2c(N3CCN(C)CC3)c(F)cc3c(=O)c(C(=O)O)cn1c23 (configuration not stated),inactive,inactive,inactive,inactive,inactive,inactive,inactive,inactive,inactive,inactive
C1COC(NC(C2CC2)C2CC2)=N1,inactive,inactive,inactive,inactive,inactive,inactive,inactive,inactive,inactive,inactive
c1ccc2c(c1)CCCC2C1=NCCN1 (configuration not stated),inactive,inactive,inactive,inactive,inactive,inactive,inactive,inactive,inactive,inactive
O=C(Oc1ccccc1)c1ccccc1O,inactive,inactive,inactive,inactive,–,inactive,inactive,inactive,inactive,inactive
CO[Si](OC)(OC)c1ccccc1,inactive,inactive,inactive,inactive,–,inactive,–,inactive,–,inactive
O=C(O)c1cn(-c2ccc(F)cc2)c2cc(N3CCNCC3)c(F)cc2c1=O,inactive,inactive,inactive,inactive,–,inactive,inactive,inactive,inactive,inactive
COC(=O)c1cccc(C(=O)OC)c1,inactive,inactive,inactive,inactive,–,inactive,inactive,–,inactive,inactive
O=C(O)c1cc(Cl)cc(Cl)c1,inactive,inactive,inactive,inactive,–,inactive,inactive,inactive,inactive,inactive
O=C(O)CP(=O)(O)O,inactive,inactive,inactive,inactive,–,inactive,inactive,–,inactive,inactive
